12-LOX inh – Primary qHTS assay for inhibitors of human arachidonate 12S-lipoxygenase (ALOX12): Round 2; 580,000 compounds, 1.1% hits; Potency, µM (doses to about 108 µM), inactives show at the highest dose activity change, negative = inhibition, usual class: inhibitors; purified 12hLO, xylenol orange hydroperoxide absorbance; further: potency means the concentration at half of the fitted maximal effect
Target sequence (P18054 whole entry, looked up): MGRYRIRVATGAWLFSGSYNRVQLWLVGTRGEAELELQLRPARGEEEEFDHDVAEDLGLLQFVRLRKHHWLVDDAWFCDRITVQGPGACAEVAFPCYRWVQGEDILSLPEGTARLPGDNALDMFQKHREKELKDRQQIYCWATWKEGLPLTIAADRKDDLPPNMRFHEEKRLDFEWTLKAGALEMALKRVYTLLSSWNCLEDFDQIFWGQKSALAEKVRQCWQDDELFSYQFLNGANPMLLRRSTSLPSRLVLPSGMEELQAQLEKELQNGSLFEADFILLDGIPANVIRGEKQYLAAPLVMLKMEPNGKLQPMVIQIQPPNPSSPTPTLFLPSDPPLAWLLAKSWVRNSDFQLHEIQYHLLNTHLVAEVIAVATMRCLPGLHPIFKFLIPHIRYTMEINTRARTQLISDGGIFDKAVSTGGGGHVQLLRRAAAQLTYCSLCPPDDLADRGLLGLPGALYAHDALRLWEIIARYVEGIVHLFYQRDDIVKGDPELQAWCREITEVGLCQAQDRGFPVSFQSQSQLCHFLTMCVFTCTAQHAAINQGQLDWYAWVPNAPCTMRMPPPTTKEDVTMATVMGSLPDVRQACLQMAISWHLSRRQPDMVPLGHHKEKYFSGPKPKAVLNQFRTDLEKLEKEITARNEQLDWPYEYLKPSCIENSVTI
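Purified human 12hLO at 150 nM in 25 mM Hepes, 0.01% Triton X-100, pH 7.0, preincubated 15 min at room temperature with compound. Reaction started with 40 uM arachidonic acid, 30 min at room temperature. Hydroperoxide measured by Fe-xylenol orange, 573/405 nm absorbance ratio.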
DT40 TDP1 CPT – qHTS for Inhibitors of human tyrosyl-DNA phosphodiesterase 1 (TDP1): qHTS in cells in presence of CPT; chicken DT40 Tdp1-/-;hTDP1 cells + 20 nM CPT, ATP luminescence, 48 h; 420,000 compounds, 12% hits; AID 686979, 2013; Potency, µM (titrated, usually from 46.2 µM), without a hit: at the highest dose activity change, negative = growth inhibition, most hits filed as inhibitors; further: potency means the concentration at half of the fitted maximal effect; nearly all actives have a fitted effect of over 55% in size
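Chicken DT40 Tdp1-/- cells complemented with human TDP1, 400 cells/well, exposed to compounds plus 20 nM camptothecin for at least 48 h at 37 C; viability read as ATP content by CellTiter-Glo luminescence.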
HT1080 IDH1KD tx – qHTS for induction of synthetic lethality in tumor cells producing 2HG: qHTS for the HT-1080-IDH1KD cell line. Potency, µM (series often up to 46.1 µM), without a hit: top-dose activity, negative = toxicity, actives largely listed as cytotoxic. HT-1080 IDH1 knockdown viability, ATP luminescence, 48 h. 360,000 compounds, 2% hits;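 further: potency means the concentration at half of the fitted maximal effect; 0% = DMSO wells and -100% = cell-free medium wells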
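% activity derives from luminescence (CellTiter-Glo), normalised to DMSO and no-cell wells. HT-1080-IDH1KD cells, 750/well, had 48 h compound exposure at 37 °C.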
HT1080-NT tox – qHTS for induction of synthetic lethality in tumor cells producing 2HG: qHTS for the HT-1080-NT fibrosarcoma cell line | HT-1080-NT fibrosarcoma viability, CellTiter-Glo ATP luminescence, 48 h | Potency, µM (doses to about 46.1 µM), for the others: at the highest dose activity, negative = less viability, hits mostly cytotoxic | 360,000 compounds, 1.6% hits | AID 686970, 2013;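 further: NT is the 2HG producing partner of a matched IDH1 knockdown line; potency means the concentration at half of the fitted maximal effect; 0% = DMSO-treated cells and -100% = media-only wells without cells; nearly all actives have a fitted effect of over 55% in size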
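Compounds were tested in concentration-response format on HT-1080-NT cells for 48 hours at 37 degrees C. Cell viability came from CellTiter-Glo luminescence; curves were classified by r2, response magnitude and activity.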
IL-1B inflam inh – qHTS for Inhibitors of Inflammasome Signaling: IL-1-beta AlphaLISA Primary Screen; THP-1 LPS/ATP IL-1B secretion, AlphaLISA, 16 h; stronger effect = lower value; activity change, % at 57.5 µM; 360,000 compounds, 4.7% hits; AID 743279, 2014; in the data active means activity change below about -50%; inconclusive means mostly about -30% to -49%
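THP-1 cells pretreated 1 hr with compounds (up to 57.5 uM final), then stimulated with LPS (250 ng/mL final) plus ATP (1.25 mM final); secreted IL-1B measured by AlphaLISA after 16 hr, decreased signal indicating inhibition.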
TDP1 cell noCPT – qHTS for Inhibitors of human tyrosyl-DNA phosphodiesterase 1 (TDP1): qHTS in cells in absence of CPT; Potency, µM (doses to about 46.2 µM), for the others: at the top dose activity change, negative = growth inhibition, usual class: inhibitors; DT40 Tdp1-/- hTDP1 cells, no CPT, ATP luminescence, 48 h; 420,000 compounds, 15% hits; further: potency means the concentration at half of the fitted maximal effect; nearly all actives have a fitted effect of over 55% in size
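Readout: luminescence from CellTiter-Glo after 30 min in the dark at RT. Cells: DT40 Tdp1-/- with stable hTDP1, 400/well. Exposure: compounds alone, ≥48 hr, 37 °C.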
* = called active by the depositor; i = inactive; ? = inconclusive; · = no result shown; [ ] = another dose, or the depositor's remark. This excerpt belongs to a sample that is enriched for hits. Unless noted, the call rests on the fitted dose curve; in most records, active means well fitted curve in the direction sought with a large enough effect; inconclusive means small, poorly fitted or top-dose-only effect, or another doubt; inactive means no such curve, though single readings can be large; an effect the other way counts as inactive or inconclusive. Unless noted, on the % scale 0 is the no-effect control and ±100 the full control effect.

SMILES	12-LOX inh	DT40 TDP1 CPT	HT1080 IDH1KD tx	HT1080-NT tox	IL-1B inflam inh	TDP1 cell noCPT
O=C(Nc1ccc(Br)cc1F)c1ccc2c(c1)N(Cc1ccccc1)C(=O)CS2=O (configuration not stated)	-2%	9.2µM*	-27%	?	-58*	13µM*
CCN(c1ccccc1)c1nnc(NC(=O)Nc2ccc(Br)cc2)s1	-7%	2.9µM*	·	·	·	3.7µM*
O=C(Nc1cccnc1)c1ccc(S(=O)(=O)c2ccc(Cl)cc2)cc1	-13%	?	-8%	-24%	-66*	23µM*
CC(CNC(=O)C1CCC(C(=O)NCC(C)c2ccccc2)CC1)c1ccccc1 (configuration not stated)	13%	·	·	·	·	·
O=C(O)C(Cc1c[nH]c2ccccc12)NS(=O)(=O)c1ccc(Cl)c(C(F)(F)F)c1 (configuration not stated)	40µM*	0%	6%	6%	22	0%
COCCn1cnc2c1c(=O)n(CC(=O)Nc1ccc(F)c(F)c1F)c(=O)n2Cc1ccccc1	2%	·	·	·	·	·
COc1ccc(C=Cc2cc(OC)c(OC)c(OC)c2)cc1NC(=O)[C@H](N)CO	-21%[57.4 µM]	·	·	·	·	·
Cc1n(Cc2ccccc2)c2ccccc2[n+]1Cc1ccccc1	-22%	1.2µM*	?	-16%	-72*	0.73µM*
COCCN(C(=O)COC(=O)c1ccccc1Nc1ccccc1)c1c(N)n(Cc2ccccc2)c(=O)[nH]c1=O	?	21µM*	?	?	-53*	?
C=CCN(c1ccccc1OC)S(=O)(=O)c1cccc(C(=O)OCC(=O)c2c[nH]c3ccccc23)c1	-30%	?	-13%	1%	-2	23µM*
CC(C)OCC(O)CN1CCN(CCN2C(=O)c3cccc4cccc(c34)C2=O)CC1 (configuration not stated)	-14%	3%	0%	-2%	-22	?
CCCCCCCOc1ccc(/C=C(\C#N)C(=O)c2ccccc2)cc1	-14%	·	·	·	·	·
Cn1c(=O)[nH]c(=O)c2c1nc(CN1CCOCC1)n2Cc1ccccc1F	4%	·	·	·	·	·
Cc1cccc(C(=O)Nc2ccc(C(=O)OCc3cc(=O)n4c(C)csc4n3)cc2)c1	?	?	·	·	·	16µM*
CCCSc1nnc(NC(=O)CCc2ccccc2)s1	1%	-5%	0%	0%	48	-9%
COc1ccc(Sc2ccc(NC(=O)c3ccccc3Cl)cc2C#N)cc1	85%	?	?	?	-11	13µM*
COc1ccc(C(C)=O)cc1Cn1c(C)c(C(=O)NCc2cccc(C)c2)sc1=O	14%	?	6%	5%	-79*	?
CCCN1CNc2c(c(=O)[nH]c(=S)n2CCc2ccsc2)C1	·	-19%	20%	15%	·	?
Cn1c(=O)c2c(nc(NCCc3ccc(F)cc3)n2Cc2ccccc2Cl)n(C)c1=O	7%	·	·	·	·	·
Cc1cccc(CN(CC(=O)N/N=C/c2ccco2)S(=O)(=O)c2ccc(Cl)cc2)c1	?	?	-17%	-8%	0	?
COc1ccc(CNC(=O)C(C)n2ccc3cc(S(=O)(=O)N4CCCC4)ccc32)cc1OC (configuration not stated)	5%	0.29µM*	·	·	·	0.58µM*
COc1cc(C(=O)NC2CCCN(c3cc(-c4ccccc4)[nH]n3)C2)cc(OC)c1OC (configuration not stated)	64%	·	·	·	·	·
CN1C(=O)C2C(c3ccc(N(C)C)cc3)NN(Cc3ccccc3)C2C1=O (configuration not stated)	-17%	2%	0%	-20%	-3	-8%
Cc1ccc(NCc2nnc(SCC(=O)Nc3cccc(O)c3)n2CC2CCCO2)c(C)c1 (configuration not stated)	-11%	?	-10%	1%	-51*	?
Cc1c(O)ccc(-c2[nH]ncc2-c2nc3ccccc3s2)c1O	-29%	?	-20%	-9%	?	?
SMILES	12-LOX inh	DT40 TDP1 CPT	HT1080 IDH1KD tx	HT1080-NT tox	IL-1B inflam inh	TDP1 cell noCPT
NCCCn1c(C(=O)c2cc(Cl)c(N)c(Cl)c2)c2ccc([N+](=O)[O-])cc2[n+]1[O-]	-27%	0.65µM*	-21%	?	0	0.52µM*
CCS(=O)(=O)Nc1ccc(C2(C(=O)NCC(C)C)CCCCC2)cc1	49%	·	·	·	·	·
CC(C)c1nn2c(=O)cc(CSCC(=O)Nc3cccc4ccccc34)nc2s1	2%	·	·	·	·	·
CCN(CC)c1ccc(/C=C/c2cccc[n+]2C)c(OC)c1	?	1.2µM*	?	?	-92*	0.052µM*
CCCCNC(=O)C1(C)CCN1C(=O)c1ccc(F)c(C)c1 (configuration not stated)	8%	-28%	14%	24%	-3	?
Cn1nc(C(=O)Nc2ccc(S(=O)(=O)C(F)F)cc2)c2ccccc2c1=O	-42%	·	·	·	·	·
CCCCNC(=S)N/N=C/c1cccc(OCC)c1O	6%	1.2µM*	9%	29%	-3	2.1µM*
COc1ccc(CC(=O)Nc2ccc(-c3nnc(-c4ccccc4)o3)cc2)cc1OC	-15%	-10%	12%	16%	15	0%
COc1cccc(CCNC(=O)c2cc(COc3cccc(OC)c3)on2)c1	9%	?	-8%	-3%	-1	16µM*
Cc1ccsc1CNC(=O)C1(C)CCCN1CC(C)C (configuration not stated)	5%	15µM*	6%	16%	11	?
CN1CCN(CCCc2ccccc2)CC1	-18%	·	·	·	·	·
Cc1cc(C(=O)Nc2cccc(-c3ccc(N4CCOCC4)nn3)c2)ccc1[N+](=O)[O-]	-9%	?	-10%	-21%	-7	26µM*
O=C(Nc1ccc(F)cc1)N1CCc2ccccc2C1	-13%	-28%	-1%	10%	-55*	?
Cc1cc(C)c(S(=O)(=O)c2ccccc2C)c(OCC(C)(C)C)n1	157%	10µM*	-22%	-24%	-24	9.2µM*
O=S(=O)(NCC(c1ccco1)N1CCN(c2ccc(F)cc2)CC1)c1ccccc1 (configuration not stated)	4%	?	·	·	·	21µM*
